In PubChem BioAssay (Tox21):
Inconclusive results are not listed. A number with no mark means an inactive call. The source made the active and inactive calls. Calls follow the shape of the dose curve; as a rule, active = well fitted activation curve with a large enough effect in the repeat runs; inconclusive = weak or mixed curves; inactive = flat fitted curve, though single readings scatter.

Assay: A CellTox Green Cytotoxicity Assay to monitor cytotoxicity in HEK293 cells - 24 hour (AID 1224875); also: nearly all actives have a fitted effect of over 45% in size
Settings: CellTox Green fluorescence; series mostly up to 76.8 µM; activity change: at the top concentration
Text: National Center for Advancing Translational Sciences [NCATS]
NIH Chemical Genomics Center [NCGC]
U.S. Environmental Protection Agency [EPA]
National Institutes of Environmental Health Sciences [NIEHS]
National Toxicology Program [NTP]
Cell-based models are critical for drug discovery. Determining the natural cytotoxic effects resulting from test compounds is an essential research activity. A CellTox Green Cytotoxicity Assay to monitor cytotoxicity in real time of continues cell culture during 40 hours of the compound treatment was used to screen Tox21 10K library compounds in Hek293 cells. CellTox Green Cytotoxicity Assay is a nonlytic, homogeneous, biofluorescent method to measure cytotoxicity in cell culture after experimental manipulation. The assay system uses a proprietary asymmetric cyanine dye that is excluded from viable cells but preferentially stains the dead cell's DNA. […] Viable cells produce no appreciable increases in fluorescence. Therefore, the fluorescence signal produced by the binding interaction with dead cell DNA is proportional to cytotoxicity.
The mixture of Hek293 cell suspension and reagents were dispensed at 600cells/6 ul/well in 1536-well tissue culture treated black solid bottom plates using a Multidrop dispenser. After the assay plates were incubated at a 37 C/5% CO2 incubator for 5 hours, 23 nL of compounds dissolved in DMSO, positive and negative controls was transferred to the assay plate by a pintool work station. The plates were incubated at 37 C for 40 hours. The fluorescence intensity were measured at 0h, 8h, 16h, 24h, 32h and 40h time points using ViewLux plate reader during compound treatment.
% is scaled to controls: 0 for no effect and ±100 for the full control effect.

Row | SMILES | activity change | Potency
1 | CCN(CC)C(C)=O | -2.07% | –
2 | CCCCOC(=O)c1ccccc1C(=O)OCC(CC)CCCC (stereo not given) | 5.26% | –
3 | C=C(C)C(=O)OCCN(C)C | -9.09% | –
4 | CCCCCCCCN(C)C | -1.75% | –
5 | CCCCCCCCCCCCC(=O)O | 2.62% | –
6 | Nc1nc(CC(=O)O)cs1 | -8.71% | –
7 | S=C(S)NCCNC(=S)S | -8.42% | –
8 | CC(C)CCCCCCOC(=O)c1ccc(C(=O)OCCCCCCC(C)C)c(C(=O)OCCCCCCC(C)C)c1 | 2.77% | –
9 | Cn1sccc1=O | – | inactive
10 | CC(C)(C)c1cc(CO)cc(C(C)(C)C)c1O | 9.1% | –
11 | CC(=O)c1ccc2c(c1)[C@H](NC(=O)c1ccc(F)cc1)[C@@H](O)C(C)(C)O2 | -12.2% | –
12 | c1ccc(OCc2ccc(CCCN3CCOCC3)cc2)cc1 | 2.54% [at 35.3 µM, hits give high values] | –
13 | CCCCCCCCCC(=O)OCC | -19.5% | –
14 | CCC(C)N(C)C(=O)c1cc2ccccc2c(-c2ccccc2Cl)n1 (stereo not given) | 4.99% [at 35.3 µM, hits give high values] | –
15 | O=CNc1ccccc1 | -1.66% | –
16 | CCCCC(CC)COCCCN (stereo not given) | 13% | –
17 | O=C(c1ccccc1)c1ccc2n1CCC2C(=O)O (stereo not given) | -4.46% [at 35.3 µM, hits give high values] | –
18 | Cc1cc(CC(=O)O)c(C)n1-c1ccc(Cl)cc1 | -6.57% [at 35.3 µM, hits give high values] | –
19 | O=S(=O)(O)c1ccc(O)c2ncccc12 | 2.81% | –
20 | CC(C)(C)c1ccc(S)cc1 | 7.87% | –

Row | SMILES | activity change | Potency
21 | Cc1ccc(C)o1 | -0.97% | –
22 | OCC1CC2CC1C1CCC(CO)C21 (stereo not given) | -0.815% | –
23 | NCCCN(CCO)CCO | -21.7% | –
24 | CN1CCN(C2=Nc3cc(Cl)ccc3Nc3ccccc32)CC1 | 25.6% [at 35.3 µM, hits give high values] | –
25 | CCCCCC/C=C/C=O | -8.02% | –
26 | O=C(O)C1CCC(C(=O)O)CC1 (stereo not given) | -10.9% | –
27 | O=C(O)COC(=O)Cc1ccccc1Nc1c(Cl)cccc1Cl | -0.421% [at 35.3 µM, hits give high values] | –
28 | CC[C@H](C)[C@H](N)C(=O)O | 0.935% [at 35.3 µM, hits give high values] | –
29 | Cc1ccccc1N=Nc1ccc(N=Nc2c(O)ccc3ccccc23)c(C)c1 | -13.8% [at 35.3 µM, hits give high values] | –
30 | CCOc1ccc2[nH]cc(C(=O)NCc3ccccc3)c(=O)c2n1 | 0.772% | –
31 | CCOc1cc(OCC)c(C(=O)CCC(=O)O)cc1OCC | -1.87% [at 35.3 µM, hits give high values] | –
32 | CCCOc1ccc2nc(NC(=O)OC)[nH]c2c1 | -13.9% [at 35.3 µM, hits give high values] | –
33 | CN(C)CCCNCCCN | 2.82% | –
34 | CCCCCCCCCO | -8.34% | –
35 | N#Cc1c(F)cccc1F | -17% | –
36 | CCCC(C)C | 16.6% | –
37 | CN1CCC(=C2c3ccccc3CCc3sccc32)CC1 | 6.46% [at 35.3 µM, hits give high values] | –
38 | CC[C@@H]1C[C@H](N(Cc2cc(C(F)(F)F)cc(C(F)(F)F)c2)C(C)=O)c2cc(C(F)(F)F)ccc2N1C(=O)OC(C)C | -1.63% | –
39 | CC(=O)OCCc1ccccc1 | -12.3% | –
40 | CCCCOCCOCCOCCOCCO | 6.97% | –
